Results: PubChem BioAssay AID651820 (National Center for Advancing Translational Sciences (NCATS), 2012)
In all, about 340,000 compounds went through this assay and about 12,000 (3.5%) were called active. Another 18% or so got no clear call; they are omitted. The sample as a whole holds a higher share of actives than the screen did. Values without a mark were called inactive. The call rests on the fitted dose curve; in most records, active means well fitted inhibition curve with a large enough effect; inconclusive means small, poorly fitted or top-dose-only effect, or another doubt; inactive means no such curve, though single readings can be large or run the other way.

assay: qHTS Assay for Inhibitors of Hepatitis C Virus (HCV); conditions: Huh7.5.1 HCVcc-Cre infection, luciferase reporter, 44 h; series mostly up to 41.8 µM; activity change, negative = inhibition: at the top concentration
Procedure, shortened: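 Cells (1,000/well) were plated 4 h before compound, then infected with HCVcc-Cre virus (~0.5 moi). After 44 h further culture, infection was read as luciferase luminescence following a 15 min substrate incubation at room temperature.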
On the % scale 0 is the no-effect control and ±100 the full control effect; potency means the concentration at half of the fitted maximal effect.

SMILES	activity change, negative = inhibition	Potency
COc1cccc(/C=N/Nc2ccc(S(=O)(=O)Nc3ccccc3C(=O)O)cc2[N+](=O)[O-])c1O	15.6%	
CS(=O)(=O)c1ccc(C(=O)NNC(=O)c2cccs2)cc1	16.1%	
CC(C)c1ccc(S(=O)(=O)N2CCN(C(C)C(=O)NC3CCCC3)CC2)cc1 (stereo not drawn)	-12.7%	
Cc1oc2c(c1C(=O)N1CCOCC1)C(=O)c1ccccc1C2=O		5.62 µM (active)
CC1=CC(=NNS(=O)(=O)c2ccc([N+](=O)[O-])cc2)CC(C)(C)C1	2.6%	
Nc1ccccc1SCc1cc([N+](=O)[O-])cc2c1OCOC2	-22.1%	
Cc1cc(Br)ccc1NC(=O)CN(C)C(=O)CN1C(=O)NC2(CCCC2)C1=O	-8.88%	
COC(=O)C1=C(c2cccc(OCc3ccccc3)c2)C[C@@H]2CC[C@H]1N2C(=O)NNCc1ccccc1	-21.4%	
COC(=O)C(C)Sc1nc2c(c(=O)n(C)c(=O)n2C)n1Cc1cccc(C)c1 (stereo not drawn)		inactive
COc1ccccc1CNC(=O)COn1nnc2ccc(S(=O)(=O)N3CCOCC3)cc21	-9.22%	
CC(C)(C)Nc1nc(-c2ccccn2)nc2ccccc12		4.47 µM (active)
O=C(NCCC(=O)N1O[C@@H]2C=C[C@H]1C2)OCC1c2ccccc2-c2ccccc21	-5.37%	
CC(=O)Nc1ccc(Nc2c3ccccc3nc3ccccc23)cc1		7.08 µM (active)
Cc1noc(C)c1C(=O)N1CCOCC1	-3.5%	
COc1ccc(S(=O)(=O)N(C)C[C@@H]2Oc3ccc(NS(=O)(=O)c4cn(C)cn4)cc3C(=O)N([C@@H](C)CO)C[C@@H]2C)cc1	10.5%	
O=C(CSc1nc2cc3c(cc2c(=O)n1CCC1=CCCCC1)OCO3)NCc1ccco1	5.78%	
O=C1C=C(NS(=O)(=O)c2ccccc2)C(=O)c2ccccc21	-5.95%	
COc1ccccc1C(=O)N1CC2(C)CC1CC(C)(C)C2 (stereo not drawn)	-12.3%	
CN1CCN(c2ccc(NC(=O)c3ccc4c(c3)OCCO4)cc2Cl)CC1	-11%	
c1ccc(-c2noc(-c3cccs3)n2)nc1	12.5%	
O=C(c1cn(-c2ccccc2)nc1-c1cccnc1)N1CCN(S(=O)(=O)c2ccccc2F)CC1	-0.254%	
O=C(NC(=O)c1ccccc1)NC(=O)c1ccccc1	10.5%	
O=C(COC(=O)COc1cccc(F)c1)NCC1CCCCC1	28.3%	
CCn1c(=S)[nH]c2cc(S(=O)(=O)N3CCOCC3)ccc21	7.96%	
N#Cc1ccccc1S(=O)(=O)N1CCN(Cc2c(O)ccc3ccccc23)CC1	-0.899%	

SMILES	activity change, negative = inhibition	Potency
C[C@H](NS(=O)(=O)c1ccc(Cl)cc1)C(=O)OCC(=O)N1CCOCC1	9.77%	
COCCN(Cc1ccccc1)C(=O)Cc1ccc(S(=O)(=O)N2CCOCC2)s1	0.153%	
COC(=O)C1=C(c2ccc(F)cc2OCc2ccccc2)C[C@@H]2CC[C@H]1N2C(=O)NCc1ccc2[nH]ccc2c1	-27.8%	
Cc1ccc(Nc2c3c(nc4ccccc24)CCC3)cc1	-80.9%	
COc1ccc(/C=N/NC(=O)c2cc(-c3cccc(C)c3)nc3ccccc23)cc1O	-28.4%	
CCOc1ccc(NC(=O)c2ccc(NC(=O)CN3C(=O)C(=O)N(CC(C)C)C3=O)cc2)cc1	-8.34%	
COc1cccc(NC(=O)c2nn(C34CC5CC(CC(C5)C3)C4)cc2[N+](=O)[O-])c1		31.6 µM (active)
CN(C)c1ccc(/C=C2\NC(=S)N(Cc3ccccc3)C2=O)cc1	-24.6%	
CCCCCN1CC(O)=C(c2ccccc2)C1=N	3.98%	
COCCCNC(=O)CC1C[C@H](C(=O)N2CCCCC2)[C@@]2(CCc3ccccc3)c3[nH]c4ccccc4c3CCN2C1=O (stereo partly drawn)	35.4%	
COc1ccc(/C=N/NS(=O)(=O)c2ccc(NC(C)=O)cc2)cc1	-10.6%	
COc1ccccc1/C=N\Nc1cc(C)nc(-n2nc(C)cc2C)n1		3.16 µM (active)
CC(NS(=O)(=O)c1ccc(Br)cc1)C(=O)NCC1CCCO1 (stereo not drawn)	-15.1%	
CC(=O)OC1C2(CC3N4C(=O)C5(CO)SSC4(CC31O)C(=O)N5C)OC(C)C(C)(C)C2=O (stereo not drawn)		0.562 µM (active)
O=C(CSc1c2c(nc3ccc(Cl)cc13)CCCC2)NCc1ccco1	-25.9%	
Cc1cccc(Cn2c(N3CCN(c4ccccc4)CC3)nc3c2c(=O)n(C)c(=O)n3C)c1		14.1 µM (active)
COc1ccc(C(=O)NCCCN2CCOCC2)cc1Br	5.73%	
O=C(NC1=CC(=O)c2ccccc2C1=O)c1ccccc1		6.31 µM (active)
O=C(O)c1ccccc1/C=N/Nc1ccc(S(=O)(=O)Nc2ccc(Cl)cc2)cc1[N+](=O)[O-]	-0.15%	
CC(O)C(NS(=O)(=O)c1ccc(Cl)cc1)C(=O)OCc1cc([N+](=O)[O-])cc2c1OCOC2 (stereo not drawn)		10 µM (active)
CN(C(=O)CSc1nnc(C2CC2)n1C)C1CCCc2ccccc21 (stereo not drawn)	14.8%	
O=C1/C(=C\c2ccsc2)NC(=S)N1c1ccccc1		11.2 µM (active)
COc1ccc(-c2ccc(CNCCCN3CCOCC3)o2)cc1Cl		11.2 µM (active)
COc1ccccc1/C=N/Nc1nc(C)c(C(C)=O)s1	10.5%	
CC(Oc1cccc(Cl)c1)C(=O)Nc1ccc(S(=O)(=O)Nc2ncccn2)cc1 (stereo not drawn)	14.9%	

SMILES	activity change, negative = inhibition	Potency
O=S(=O)(NCCCc1ccccc1)c1ccc(Br)cc1	16.7%	
O=C(COC(=O)CCCN1C(=O)c2cccc3cccc(c23)C1=O)NC1CCS(=O)(=O)C1 (stereo not drawn)	10.7%	
CC1(C)CC2CC(C)(CN2c2ncnc3ccc(Br)cc23)C1 (stereo not drawn)		10 µM (active)
C=CCN1C=C(C(=O)c2ccccc2)C(=O)CC1	39%	
N#CC1(NC(=O)COC(=O)Cc2n[nH]c(=O)c3ccccc23)CCCCC1	12.1%	
C=CCn1c(SCC(=O)NCCCO)nc2sc3c(c2c1=O)CCC3	-6.08%	
O=C(Nc1ccc(N2CCOCC2)cc1)c1ccc2c(c1)OCO2	-29.1%	
CCCCCNC(=O)Cc1ccc(OC)cc1	14.6%	
CCOC(=O)c1ccccc1C(=O)N1CCOCCOCCOCC1	6.73%	
COC(=O)C1=C(c2ccccc2OCc2ccccc2)C[C@@H]2CC[C@H]1N2C(=O)NCc1ccc(OC)cc1		11.2 µM (active)
C=CCn1c(CSc2nc3ccccc3s2)nnc1SCC(=O)NCc1ccco1		inactive
O=C(CCNS(=O)(=O)c1ccc(Br)cc1)NCC1CCCO1 (stereo not drawn)	9.8%	
O=C(COC(=O)c1cccnc1Cl)Nc1ccc(S(=O)(=O)N2CCOCC2)cc1	3.66%	
Cc1nc(-c2ccc(F)cc2)c(CC(=O)N(C)CC(=O)Nc2c(C)cccc2C)s1	5.17%	
O=C(OCCN1C(=O)c2ccccc2C1=O)[C@@H]1CC(O)CN1S(=O)(=O)c1ccccc1[N+](=O)[O-] (stereo partly drawn)	-3.9%	
CC(=O)NCc1ccc(-c2csc(NC(=O)CCCc3nc4ccccc4c(=O)[nH]3)n2)cc1	-4.47%	
NC1=NOC(=O)C1C1CCCCC1 (stereo not drawn)	-2.58%	
COc1ccc(C(=O)N2CC3(C)CC2CC(C)(C)C3)cc1OC (stereo not drawn)	-1.53%	
COc1cccc(/C=N\NC(=O)C2=NNC(=O)C2C)c1O (stereo not drawn)	15.1%	
C=C(C)Cn1c(SCC(=O)NCc2ccco2)nc2sc3c(c2c1=O)CCC3		8.91 µM (active)
O=C(Nc1ccon1)c1nc[nH]c1C(=O)NCc1ccccc1	-2.4%	
O=C(Nc1cccc(Br)c1)C1CC(=O)N(C2CCCC2)C1 (stereo not drawn)	4.1%	
O=C1CC[C@@H]2CC3(C[C@@H]4CCN1[C@H]24)Nc1cc([N+](=O)[O-])ccc1NC3=NC1CCCCC1 (stereo partly drawn)	22.9%	
O=C(CSc1nc2ccc(Nc3nc(N4CCOCC4)nc(N4CCOCC4)n3)cc2s1)NCc1ccco1		5.01 µM (active)
Cc1cccc(NS(=O)(=O)c2ccc(C)c(C(=O)NCc3cccnc3)c2)c1	2.68%	

SMILES	activity change, negative = inhibition	Potency
COc1cccc(NC(=O)COc2cccnc2[N+](=O)[O-])c1	-4.63%	
Cn1c(CC(=O)NNC(=O)c2ccccc2F)nc2ccccc21	8.68%	
Cn1c(=O)c2c(nc(CN3CCOCC3)n2Cc2ccccc2)n(C)c1=O	2.12%	
CC(C)COc1ccc(C(=O)NNC(=O)CCC(=O)c2cccs2)cc1	1.77%	
O=C1N/C(=C/c2cccn2-c2ccccc2)C(=O)N1c1cccc(Cl)c1	0.25%	
CCOC(=O)[C@H]1[C@H]2COc3ccccc3[C@@H]2N2C(=O)CN(Cc3ccccc3)C(=O)[C@@]12C	1.73%	
CC(=O)Nc1ccc(NC(=O)COc2ncnc3ccccc23)cc1	25.3%	
CCN(c1ccccc1)S(=O)(=O)c1ccc(C(=O)Nc2ccccc2OC)cc1	-15.4%	
COc1cccc(NC(=O)c2ccc(Cn3cc([N+](=O)[O-])cn3)o2)c1	-3.39%	
COc1cccc(/C=N/Nc2cc(C)nc(-c3ccccc3O)n2)c1O		12.6 µM (active)
CCCCCCCCCCCCn1ccc(=N)cc1		0.501 µM (active)
COc1ccc(S(=O)(=O)N(C)CC(=O)NCCCN2CCOCC2)cc1Cl	1.4%	
OC(CNCC1CCCO1)Cn1c2ccc(Br)cc2c2cc(Br)ccc21 (stereo not drawn)		35.5 µM (active)
COC(=O)COc1ccc(S(=O)(=O)Nc2ccc(NC(C)=O)cc2)cc1	0.696%	
O=C(Nc1ncccc1O)c1ccc(C(=O)c2ccccc2)cc1	8.38%	
Cc1nc(Cl)cc(N/N=C/c2ccccc2)n1	-18.1%	
N#Cc1ccccc1S(=O)(=O)N1CCN(C(=O)c2cc(-c3ccccc3)nn2-c2ccccc2)CC1		11.2 µM (active)
COc1ccc(NS(=O)(=O)c2ccc(Oc3c(C#N)cccc3C#N)cc2)cc1		17.8 µM (active)
CN1CCN(c2ccc(NC(=O)c3cc(Cl)c4c(c3)OCCO4)cc2)CC1		10 µM (active)
COc1ccc2[nH]c3c(c2c1)CCN1C(=O)C(CC(=O)NCCCN(C)C)C[C@H](C(=O)N2CCOCC2)[C@@]31CCC1CCCC1 (stereo partly drawn)	-0.0933%	
O=C(Cn1cnc2c(OCc3ccccc3)ncnc21)NCc1nc2ccccc2[nH]1	-17.2%	
O=C(O)C(=Cc1ccccc1[N+](=O)[O-])c1ccccc1	5.61%	
Cc1nc2ccccc2c(C(=O)O)c1-c1ccccn1	9.5%	
